Molecules are shown by their SMILES. Activity calls are given as the source filed them.
Note: test concentration not given here.

One assay can be described thus: JC-1 mitochondrial signal, unstimulated adipocytes – cell-based, JC-1 fluorescence, 3T3-L1 adipocytes, 24 h, 100 nL compound, profiling panel (AID 1168). The settings on record: JC-1 mitochondrial fluorescence, higher = more signal, called active from +8 up or from −8 down.
As for `CCOC(=O)C1=C[C@@H](c2ccccc2)N(S(=O)(=O)c2ccc(C)cc2)[C@H]1c1cccc(Cl)c1`, the z-score is -0.591 (inactive).
Still for that read-out and setting: under `O=C1c2ccccc2[C@](Cc2ccccc2I)(C(=O)NCCN2CCOCC2)[C@H](c2ccc(CO)cc2)N1Cc1ccccc1` stands 0.421 (inactive); under `O=C(O)[C@H]1C[C@H]2C(=O)N3CCC[C@H]3C(=O)N2[C@H]1c1cccc(OCCO)c1`, -0.652 (inactive).

Another assay is described as follows: JC-1 mitochondrial signal, unstimulated myeloma cells – cell-based, JC-1 fluorescence, RPMI8226, 24 h, 100 nL compound, profiling panel (AID 1169). Particulars: JC-1 mitochondrial potential fluorescence, higher = more signal.
Turning to `O=C1C[C@]2(c3ccc([N+](=O)[O-])cc3)C(=O)N(Cc3ccccc3)c3cc(CO)ccc3[C@H]2N1CC12CC3CC(CC(C3)C1)C2`, the z-score came out at 0.589.
As for `Cc1c(NC(=O)/C(C#N)=C/C=C/c2ccc(N(C)C)cc2)c(=O)n(-c2ccccc2)n1C`, the z-score is -0.665.
On the same count and under the same terms, the result for `COCCOC(=O)N1C(=O)[C@@]2(c3ccccc31)[C@H](c1ccc(OCCO)cc1)N1[C@H](c3ccccc3)[C@H](c3ccccc3)OC(=O)[C@H]1[C@@H]2C(=O)Nc1nc2ccccc2s1` reads -1.09; that for `COCCCNC(=O)[C@@]1(Sc2ccc(C)cc2)CC(=O)N(Cc2cc(C(F)(F)F)cc(C(F)(F)F)c2)[C@@H]1c1ccc(CO)cc1`, 0.786; that for `CCCC[C@@H]1C[C@H]1[C@@H](NC(=O)c1ccccc1)c1ccc(Cl)cc1`, -0.852.
On the same count and under the same terms, the result for `CC(C)C(CO)N1C(=O)[C@]2(C)C3C(=O)OCCC/C=C\[C@H]3OC23C=CCN(c2ccc(Cl)cc2)C(=O)[C@@H]13` (stereo partly drawn) reads -0.634; that for `COC(=O)[C@@]1(Cc2ccc(OC)cc2)[C@H]2c3cc(C(=O)N4CCCC4)n(CCc4cc5ccccc5[nH]4)c3C[C@H]2CN1C(=O)c1ccccc1`, -0.922; that for `CCCC[C@@H]1C[C@H]1[C@@H](NC(=O)c1cccnc1)c1ccc(-c2ccccc2)cc1`, -0.642.
As for `[N-]=[N+]=Nc1ccccc1[C@@H]1OC(c2ccc(OCCCO)cc2)=N[C@]1(CCS(=O)(=O)c1ccccc1)C(=O)NCCN1CCOCC1`, the z-score was -0.465.
In turn, `C[C@@H](OCc1ccccc1)C1NC(=O)[C@@]23C(=O)N[C@@H](Cc4ccccc4)C2[C@H](C)[C@@]2(C)O[C@H]2C3/C=C/C/C=C\CNC(=O)CNC1=O` (stereo partly drawn) showed a z-score of 0.158.
Still for that read-out and setting: the result for `C=C(CCCC)/C(=C/C[C@@H](OC(=O)c1ccncc1)c1cccc(OCCO)c1)c1cnc2ccccc2c1` reads -0.497.
The compound `CC(=O)n1cc(C(O)C2C=CC3C(=O)N(c4ccccc4)C(=O)C3N2Nc2ccccc2)c2ccccc21` (stereo not drawn) showed a z-score of -0.502.
In turn, `C=CCN1C(=O)[C@]2(CC=C)N=C(c3ccc(OCCCO)cc3)O[C@@H]2c2ccccc21` returned a z-score of -1.16.
The same measure, in the same setting: the result for `CCOC(=O)C[C@H]1[C@H](OC(=O)Cc2ccc3c(c2)OCO3)[C@@H](NC(=O)C2CCCCC2)c2cc(OCCCO)ccc2N1C(=O)c1ccc2ccccc2n1` reads 0.602; that for `O=C1O[C@@H](c2ccccc2)[C@@H](c2ccccc2)N2[C@@H](c3ccccc3OCCO)[C@]3(C(=O)Nc4ccc(C#CC5=CCCCC5)cc43)[C@@H](C(=O)NC[C@H](O)c3ccccc3)[C@H]12`, -0.664.
Still for that read-out and setting: the result for `O=C1OCC=C[C@H]2OC34C=CCN(Cn5nnc6ccccc65)C(=O)[C@H]3N(CCCCCCO)C(=O)[C@@H]4[C@@H]12` (stereo partly drawn) reads -0.638; that for `COCCCNC(=O)[C@]1(Cc2ccccc2N=[N+]=[N-])N=C(c2ccc(OCCCO)cc2)O[C@@H]1c1ccccc1N=[N+]=[N-]`, -1.17; that for `CC(C)c1ccc(NN2C(C(O)c3ccco3)C=CC3C(=O)N(c4ccccc4)C(=O)C32)cc1` (stereo not drawn), 0.473.
Same read-out and setting: under `Cc1ccc(S[C@]2(C(=O)NCC(C)C)CC(=O)N(Cc3ccccc3Cl)[C@@H]2c2ccc(CO)cc2I)cc1` stands -0.788.
`C=CCC(OC(C)=O)[C@@H]1[C@@H](N(Cc2ccc(-c3ccccc3)cc2)C(=O)c2cccc3ccccc23)c2cc(OCCCO)ccc2N1C(=O)Cc1ccc2ccccc2c1` (stereo partly drawn) registered a z-score of 1.22.
Same read-out and setting: under `CC=CC(O)C1C=CC2C(=O)N(C)C(=O)C2N1Nc1ccc([N+](=O)[O-])cc1[N+](=O)[O-]` (stereo not drawn) stands 0.0263; under `CC(C)(C)OC(=O)CC[C@]1(C(=O)NCCN2CCOCC2)N=C(c2ccc(OCCCO)cc2)O[C@H]1c1ccccc1`, -0.69.
On the same count and under the same terms, under `CCCCC(=C=CC[C@@H](O)c1ccc(OCCO)cc1)C[C@@H](O)COCc1ccccc1` stands 0.178; under `COC(=O)[C@H](Cc1ccccc1)N1CC(/C=C/C2CC2)=C[C@@H]1[C@@H](O)Cc1ccccc1`, -1.04.
In the case of `COCCOC(=O)N1C(=O)[C@@]2(c3cc(C#CCC(C(=O)OC)C(=O)OC)ccc31)[C@H](c1ccc(OCCO)cc1)N1[C@H](c3ccccc3)[C@H](c3ccccc3)OC(=O)[C@H]1[C@@H]2C(=O)N1CCN(c2ncccn2)CC1`, the z-score was -0.262.

The record behind these values is PubChem BioAssay.
